These results are taken from PubChem BioAssay (NCATS).

Results filed as inconclusive are left out. Entries that show only a call come without a potency. Values without a mark were called inactive. Calls of active or inactive are those of the source. Calls follow the shape of the dose curve; as a rule, active = well fitted inhibition curve with a large enough effect; inconclusive = small, poorly fitted or top-dose-only effect; inactive = no such curve, though single readings can be large or run the other way.

The experiment addresses Retinaldehyde dehydrogenase 3 (Homo sapiens) (UniProt P47895). The experiment is described as follows: qHTS for Inhibitors of the Aldehyde Dehydrogenase Family (ALDH1A3) Primary screen (AID 2061315). Particulars: ALDH inhibition qHTS; series mostly up to 56 µM. Background: qHTS replaces the single test concentration by a dilution series.
For the compound `CO[C@H]1[C@H](O)[C@H](O[C@H]2CC[C@]3(C)C4CC[C@]5(C)[C@H](C6=CC(=O)OC6)CC[C@]5(O)C4CC[C@@H]3C2)O[C@@H](C)[C@@H]1O` (stereo not given in full), the Potency result is “inactive”. In the case of `O=C1CCCC2=C1C(c1[nH]ncc1Cl)N=C(Nc1nc3ccc(F)cc3o1)N2` (stereo not given), the Potency result is “inactive”. Still for that read-out and setting: with `C[C@@H]1[C@H](O)[C@@H](C)/C=C/C=C/CC/C=C/C=C/C=C/C=C/[C@H](O[C@H]2O[C@@H](C)[C@H](O)[C@@H](N)[C@H]2O)C[C@@H]2O[C@](O)(C[C@@H](O)[C@H](O)CC[C@@H](O)C[C@@H](O)C[C@@H](O)CC(=O)O[C@H]1C)C[C@H](O)[C@H]2C(=O)O` the entry was “inactive”; with `CCOc1ccc(CCNC(=O)c2ccccc2)cc1OCC`, “inactive”.

On to `C[C@@H]1O[C@@H](O[C@H]2CC[C@@]3(C)C(CC[C@@H]4C3CC[C@]3(C)[C@@H](C5=CC(=O)OC5)CC[C@]43O)C2)[C@H](O[C@@H]2O[C@H](CO)[C@@H](O)[C@H](O)[C@H]2O)[C@H](O)[C@H]1O` (stereo not given in full), for which the Potency entry is “inactive”.

For the compound `CC(=O)O[C@H]1C[C@]2(O)[C@@H]3CC[C@@H]4C[C@@H](O)CC[C@]4(C)[C@H]3CC[C@]2(C)[C@H]1c1ccc(=O)oc1`, the Potency entry is “inactive”. Take `COc1cccc(CNc2ccc(S(=O)(=O)Nc3ccc4ccccc4c3)cc2)c1O`: the Potency result is “inactive”.

`C=C(C)[C@@H]1[C@H]2OC(=O)[C@H]1[C@]1(O)C[C@H]3O[C@]34C(=O)O[C@H]2[C@]14C`: the Potency entry was “inactive”. Still for that read-out and setting: for `CO[C@H]1C[C@H](O[C@H]2CC[C@]3(CO)[C@H]4CC[C@]5(C)[C@@H](C6=CC(=O)OC6)CC[C@]5(O)[C@@H]4CC[C@]3(O)C2)O[C@H](C)[C@H]1O` the value was “inactive”. For the compound `C/C=C(\C)C(=O)O[C@@H]1[C@@H](C)[C@]2(O)C3C=C(C)C(=O)[C@@]3(O)CC(CO)=C[C@H]2C2C(C)(C)[C@@]21OC(=O)C(C)CC` (stereo not given in full), the Potency entry was “inactive”.

On to `C[n+]1cc(P(=S)(c2ccccc2)c2ccccc2)n2ccccc21`, for which the Potency entry is “inactive”. Still for that read-out and setting: with `Fc1cc(F)c2c(c1)C1C=CCC1C(c1cccnc1)N2` (stereo not given) the entry was “inactive”; with `CC(C)C(=O)O[C@H]1[C@@H]2[C@H](C)C(=O)O[C@@H]2C[C@@H](C)[C@@H]2C=CC(=O)[C@]21C`, “inactive”; with `CC(C)=CCC[C@]1(C)C=Cc2c(O)c3c(c(CC=C(C)C)c2O1)O[C@]12C(=C[C@@H]4CC1C(C)(C)O[C@@]2(C/C=C(/C)C(=O)O)C4=O)C3=O`, “inactive”. Same read-out and setting: with `CC[C@H]1C2CC3[C@@H]4N(C)c5ccccc5[C@]45C[C@@H]([C@H]2[C@H]5O)N3[C@H]1O` the entry was “inactive”; with `COC(=O)c1nc(-c2cccc3ccccc23)oc1OC`, “inactive”. On the same count and under the same terms, for `S=P(c1ccccc1)(c1ccccc1)c1c[nH]c2ccccc12` the value was “inactive”. As to `C=C(CO)C(=O)O[C@H]1C/C(C)=C/CC/C(CO)=C/[C@H]2OC(=O)C(=C)[C@H]12`, the Potency result was “inactive”.

Turning to `C[C@]12CC[C@H](O)C[C@H]1CC[C@@H]1[C@@H]2[C@H](O)C[C@]2(C)[C@@H](c3ccc(=O)oc3)CC[C@]12O`, the Potency result was “inactive”.

As to `Cc1cc(-c2nnc3n2CCCCC3)c(C)n1-c1ccc(C(C)(C)C)cc1`, the Potency result was “inactive”. As to `Oc1cccc2cc(N3CCNCC3)cnc12`, the Potency result is “inactive”.

As for `C/C=C(/C)C(=O)O[C@H]1[C@@H]2[C@H](C)C(=O)O[C@@H]2C[C@@H](C)[C@@H]2C=CC(=O)[C@]21C`, the Potency entry was “inactive”.

Consider `CCOc1ccc(CCNC(=O)c2ccc(C(=O)c3ccccc3)cc2)cc1OCC`, for which the Potency result is “inactive”. The same measure, in the same setting: with `C=C1[C@@H](O)[C@]2(O)OC[C@]34C2[C@]2(C)C(C[C@H]3OC(=O)[C@H](O)[C@@]14O)C(C)=CC(=O)[C@H]2O` (stereo not given in full) the entry was “inactive”; with `CCOc1ccc(CCNC(=O)c2cc3ccccc3n2CCN2CCOCC2)cc1OCC`, “inactive”. On the same count and under the same terms, for `CC1=C[C@H]2O[C@@H]3C[C@H]4OC(=O)/C=C/C=C/C(=O)OCC/C(C)=C/C(=O)OC[C@@]2(CC1)[C@]4(C)[C@]31CO1` the value was “inactive”. The same measure, in the same setting: for `COC(=O)c1ccc(O)c2ncc(N3CCN(C)CC3)cc12` the value was “inactive”; for `CC(=O)O[C@H]1C[C@@H](C)O[C@H]2O[C@@H]3CC4CC[C@@H]5C(CC[C@]6(C)[C@@H](C7=CC(=O)OC7)CC[C@]56O)[C@@]4(C=O)C[C@H]3O[C@]21O` (stereo not given in full), “inactive”. For `Nc1ncnc2c1ncn2[C@@H]1O[C@@H]2COP(O)(=S)O[C@H]2[C@H]1O` (stereo not given in full), the activity change, negative = inhibition was 2.78% [at 11.2 µM]. Consider `O=C(N[C@@H]1N=C(c2ccccc2F)c2cccc3c2N(CC3)C1=O)c1cc2ccccc2[nH]1`, for which the Potency result is “inactive”.

For `COC1CC(O[C@H]2CC[C@@]3(C)C(CCC4C3CC[C@]3(C)C(C5=CC(=O)OC5)CCC43O)C2)OC(C)C1OC1OC(COC2OC(CO)C(O)C(O)C2O)C(O)C(O)C1O` (stereo not given in full), the Potency entry was “inactive”. The same measure, in the same setting: with `Cn1cc(P(=S)(c2ccccc2)c2ccccc2)c2ccccc21` the entry was “inactive”; with `Cc1nn2c(=O)cc(N3CCNCC3)nc2s1`, “inactive”.

Consider `S=P(c1ccccc1)(c1ccccc1)c1c[n+](Cc2ccccc2)c2ccccn12`, for which the Potency result was “inactive”.

Take `CCOc1ccc(CCNC(=O)c2cc3cnccc3n2Cc2cccc(C)c2)cc1OCC`: the Potency entry was “inactive”. Still for that read-out and setting: with `CCCCCOc1cc2c(cc1-c1cc(/C=C/C(=O)O)ccc1O)C(C)(C)CCC2(C)C` the entry was “inactive”; with `CCOc1ccc(CCNC(=O)c2cc3cccnc3n2Cc2cccc(C)c2)cc1OCC`, “inactive”. As for `CC[C@H](C)[C@H](NC(=O)[C@H]1CCCCN1C)C(=O)N(COC(=O)CC(C)C)[C@H](C[C@@H](OC(C)=O)c1nc(C(=O)N[C@@H](Cc2ccc(O)cc2)C[C@H](C)C(=O)O)cs1)C(C)C`, the activity change, negative = inhibition was 6.02% [at 1.12 µM]. As for `COc1cccc(CNc2ccc(S(=O)(=O)Nc3nccs3)cc2)c1OC`, the Potency result was “inactive”. Still for that read-out and setting: with `CO[C@H]1[C@H](O)[C@H](O[C@H]2CC[C@]3(C=O)C4CC[C@]5(C)[C@H](C6=CC(=O)OC6)CC[C@]5(O)C4CC[C@@H]3C2)O[C@@H](C)[C@@H]1O` (stereo not given in full) the entry was “inactive”.
